Assay outcomes (PubChem BioAssay)
FMDV inh = blocks foot and mouth disease virus | FMDV antiviral cell-based qHTS | Potency, µM (doses to about 57.9 µM), for the others: top-dose activity change, negative = inhibition, usual class: inhibitors | actives 1.2% (n = 410,000); calls by dose curve; tested in HEK293T cells; further: read-out not given here; potency means the concentration at half of the fitted maximal effect; nearly all actives have a fitted effect of over 45% in size
HCV inh = blocks hepatitis C virus; Huh7.5.1 HCVcc-Cre infection, luciferase reporter, 44 h; actives 3.4% (n = 340,000); AID 651820; Potency, µM (doses to about 41.8 µM), for the others: at the highest dose activity change, negative = inhibition, most hits filed as inhibitors; further: potency means the concentration at half of the fitted maximal effect
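Infectious HCV cell culture screen: compound-treated cells (1,000/well, pre-plated 4 h) are infected with HCVcc-Cre at roughly 0.5 moi and grown 44 h. Infection is quantified by luciferase signal after 15 min substrate incubation at room temperature.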
AmpC inh no detg = inhibitors of E. coli AmpC beta-lactamase without detergent; Potency, µM (highest dose often 57.1 µM), for inactives: at the highest dose activity change, negative = inhibition, usual class: inhibitors; actives 0.52% (n = 330,000); AID 485341; P00811; AmpC nitrocefin hydrolysis, absorbance 480 nm, 0.0001% Triton;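 further: potency means the concentration at half of the fitted maximal effect; plate controls were no compound for no effect and no enzyme for full effect; nearly all actives have a fitted effect of over 20% in size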
Target sequence (P00811 whole entry, looked up): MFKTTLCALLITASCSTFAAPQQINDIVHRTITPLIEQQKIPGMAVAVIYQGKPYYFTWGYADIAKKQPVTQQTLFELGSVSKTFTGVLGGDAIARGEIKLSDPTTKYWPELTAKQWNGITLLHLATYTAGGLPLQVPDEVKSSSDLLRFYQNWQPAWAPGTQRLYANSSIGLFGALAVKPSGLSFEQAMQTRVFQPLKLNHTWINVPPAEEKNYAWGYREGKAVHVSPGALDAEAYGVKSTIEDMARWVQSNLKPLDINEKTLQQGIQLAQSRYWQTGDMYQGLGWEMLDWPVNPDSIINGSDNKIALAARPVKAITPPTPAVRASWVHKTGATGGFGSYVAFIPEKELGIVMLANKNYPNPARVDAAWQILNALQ
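20 mM phosphate pH 7.0 + 0.01% (detergent screen) or 0.0001% Triton X-100; 5.3 nM AmpC reagent; cpd preinc 15 min RT; nitrocefin (800 uM stock) to start; A480 q20 s × 4 min; Activity was normalised to no-enzyme and no-compound control wells.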
AmpC inh detg = blocks E. coli AmpC beta-lactamase in detergent assay; P00811; AmpC hydrolysis of nitrocefin, absorbance 480 nm, 0.01% Triton; Potency, µM (titrated, usually from 114 µM), without a hit: top-dose activity change, negative = inhibition, hits mostly inhibitors; actives 0.041% (n = 370,000);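 further: potency means the concentration at half of the fitted maximal effect; 0% = no-compound wells and -100% = no-enzyme wells; nearly all actives have a fitted effect of over 25% in size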
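20 mM phosphate pH 7.0 + 0.01% (detergent screen) or 0.0001% Triton X-100; 5.3 nM AmpC reagent; cpd preinc 15 min RT; nitrocefin (800 uM stock) to start; A480 q20 s × 4 min; Activity was normalised to no-enzyme and no-compound control wells.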
HCMV antiviral = human cytomegalovirus inhibition | HFF cells, HCMV-luciferase reporter, 72 h; hits give low values | activity change, negative = inhibition, % at 57.5 µM | actives 4.5% (n = 410,000) | AID 1259415; in the data active means activity change below about -60%; inconclusive means no clear call, values can overlap the other calls; inactive means above about -39%
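Two-dose cell screen: HFF monolayers treated with compounds and infected with luciferase-expressing HCMV at 1 PFU/cell, 72 h at 37C, then lysed for luciferase measurement.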
The depositor's hits bear a star; ? = inconclusive; · = no result shown; + = active, no number; [ ] = another dose, or the depositor's remark. An excerpt weighted towards active compounds, which were near 7.3% of everything screened. Unless noted, the call rests on the fitted dose curve; in most records, active means well fitted curve in the direction sought with a large enough effect; inconclusive means small, poorly fitted or top-dose-only effect, or another doubt; inactive means no such curve, though single readings can be large; an effect the other way counts as inactive or inconclusive. Unless noted, on the % scale 0 is the no-effect control and ±100 the full control effect.

SMILES | FMDV inh | HCV inh | AmpC inh no detg | AmpC inh detg | HCMV antiviral
Clc1nc(Nc2ccc(N3CCOCC3)cc2)c2ccccc2n1 | ? | ? | -12% | 4% | -72*
O=C(O)C(Cc1ccccc1)N1C(=O)C2C3CCC(C3)C2C1=O (stereo not drawn) | 0% | · | · | · | -7
COc1ccc(-c2csc(C(O)c3ccc(OC)cc3)n2)cc1 (stereo not drawn) | -25% | · | · | · | -72*
CN1C(=O)N(C)c2ccc(C=O)c3cccc1c23 | -9% | -11% | -17% | -8% | -21
CN(C(=O)CSc1nnc(CNC(=O)c2ccccc2)o1)c1ccccc1 | -11% | 24% | 0% | 1% | 42
CC(C)C1N(S(=O)(=O)c2ccccc2)CCN1S(=O)(=O)c1ccccc1 | -10% | 6% | -9% | -1% | -107*
CCOc1ccccc1CNC(=O)C1CCN(c2nn3cc(-c4ccc(F)cc4)nc3s2)CC1 | 33% | · | · | 1% | +
CCn1c2c(c(=N)c3c1CCC3)CCCC2 | -24% | -16% | 2% | -2% | -67*
CCCCOc1ccc(/C=C/C(=O)Nc2ccc([N+](=O)[O-])cc2C)cc1 | 0% | ? | -20% | ? | -12
CC(C)N1CCC(N2CCN(C/C=C/c3ccc(F)cc3)CC2CCO)CC1 (stereo not drawn) | -10% | 10µM* | -15% | 3% | 12
Cc1c2cnn(CC(=O)NC(C)C)c(=O)c2c(C)n1Cc1ccccc1Cl | 27% | · | · | -5% | 27
CCOCCCNC(=S)N1CCN(c2nc(-c3ccc(F)cc3)cs2)CC1 | ? | 11µM* | 45% | -14% | -85*
Cc1sc2ncnc(NCC(O)c3ccc([N+](=O)[O-])cc3)c2c1C (stereo not drawn) | ? | 11µM* | -31% | 3% | -79*
COc1ccc(-n2nc3ccc(NC(=O)c4ccc(-c5cc(Cl)ccc5Cl)o4)cc3n2)cc1 | 8% | · | · | 0% | 13
CCOC(=O)c1sc(S(C)(=O)=O)c2c1CC(C)(C)C/C2=N/O | -24% | -11% | -18% | 5% | -34
Cc1ccc(NC(=O)c2ccc3oc(=O)c(S(=O)(=O)c4ccccc4)cc3c2)cc1C | 28µM* | · | · | -8% | 22
CN(Cc1ccccc1)C1=CC(=[N+]2CCCC2)CC(C)(C)C1 | ? | ? | 10% | 0% | -99*
CCCCCCCCCn1c2c(c(=N)c3c1CCC3)CCCC2 | 10µM* | 3.2µM* | 87% | 6% | ·
O=C(c1ccco1)N1CCN(c2ncnc3c2[nH]c2ccccc23)CC1 | · | · | -28% | -2% | ·
COc1ccc(N(C)S(=O)(=O)c2cccc(C(=O)OCC(=O)N3CC(C)CC(C)C3)c2)cc1 (stereo not drawn) | 32µM* | ? | 54% | · | -36
O=C(Nc1cccc(Cl)c1)c1ccc2c(=O)n3c(nc2c1)CCCCC3 | -38% | 8.9µM* | -23% | -10% | -26
CCOC(=O)N1CCC(NC(=O)c2ccc3c(c2)N(Cc2ccc(Cl)cc2)C(=O)c2ccccc2S3=O)CC1 (stereo not drawn) | -26% | · | · | 13% | -82*
O=C(O)c1[nH]c2ccc([N+](=O)[O-])cc2c1-c1ccccc1 | -17% | 21% | -26% | 2% | 61
COc1ccc(-c2sc3ccccc3c2/C=C/c2ccc(OC)c(OC)c2)cc1 | 1% | -1% | 6% | · | -20
COc1cc(/C=N/Nc2nc(C)nc3c2cnn3-c2ccccc2)ccc1O | -1% | 11µM* | -34% | -7% | -34
SMILES | FMDV inh | HCV inh | AmpC inh no detg | AmpC inh detg | HCMV antiviral
CCN(CC)c1ccc2c(cc1=O)[C@@H](NC)CCc1cc(OC)c(OC)c(OC)c1-2 | -1% | 0% | 110% | -4% | -92*
COc1ccc(-n2nc3c(c2NC(=O)COc2ccccc2)CS(=O)C3)cc1 (stereo not drawn) | -18% | 2% | -7% | -6% | -21
O=C1NC[C@@H](CCCCN2C[C@H](Cc3ccccc3)N(CCC3CCCCC3)C(=O)C2=O)N(Cc2ccccc2)C1=O | 21% | · | · | · | -17
N#Cc1ccccc1OCC(=O)Nc1cccc(S(=O)(=O)N2CCCC2)c1 | -8% | ? | -34% | 7% | -4
O=C(Cn1ccc(=O)[nH]c1=O)c1ccc([N+](=O)[O-])o1 | -18% | · | · | · | 87
CC(C)(C)C(=O)NCCc1csc2nc(-c3ccc(F)cc3)nn12 | ? | · | · | 10% | -12
Cc1ccc(CC(=O)Nc2ccc3c(c2)N(C)C(=O)c2ccccc2S3)cc1 | -17% | · | · | -1% | ?
COCCCNC(=S)N1CCN(Cc2ccc3c(c2)OCO3)CC1 | -18% | 10% | 16% | 4% | -103*
CC(CN1CCN(CC(C)C(=O)c2ccccc2)CC1)C(=O)c1ccccc1 (stereo not drawn) | -6% | -11% | · | · | -3
COc1cc(NC(=O)c2ccccc2F)ccc1NC(=O)c1ccccc1Cl | 5% | ? | -22% | -8% | ?
CS(=O)(=O)c1ccc(Nc2cc3c(cn2)ncn3Cc2ccco2)cc1 | · | · | · | · | -18
CCN1CCN(CCNC(=O)c2ccc3c(c2)N(Cc2cccc(Cl)c2)C(=O)c2ccccc2S3=O)CC1 (stereo not drawn) | 27% | ? | 112% | 1% | -73*
CS(=O)(=O)N1CCN(c2ccccc2NC(=O)c2cccc3ccccc23)CC1 | -9% | -11% | 6% | 2% | ?
CC1(C)C2CCC1(C)C(NCC(O)COc1ccc(C#N)cc1)C2 (stereo not drawn) | 0% | 0% | -23% | ? | 54
COC(=O)C(c1ccccc1)(c1cn(C)c2c(C)cccc12)C(Nc1ccccc1)c1ccccc1 (stereo not drawn) | · | · | · | · | -17
COc1ccccc1NC(=O)N1CCC(c2nc3cc(C)c(C)cc3[nH]2)CC1 | 15% | ? | -37% | -6% | -64*
O=C(COc1ccccc1[N+](=O)[O-])N1CCC(Cc2ccccc2)CC1 | -26% | 7% | 3% | 4% | -21
Cc1nn(Cc2ccccc2)c(C)c1C(=O)OCC(=O)c1cc(C)n(CC(F)(F)F)c1C | 0% | 8.9µM* | 29% | ? | -11
O=C1c2cc(F)ccc2-n2c1nc1ccccc1c2=O | ? | 2.5µM* | -23% | -4% | -83*
CC(=O)CCc1c(C)nc2ccc(C)cc2c1Cl | 23% | -12% | 116% | -9% | -80*
CC1CCc2nn(CC(=O)NCCCN3CCCC3=O)cc2C1 (stereo not drawn) | -1% | 10% | -10% | -6% | 2
CCCc1cc(C(=O)Nc2ccc(C(C)=O)cc2)no1 | 35% | 7% | 45µM* | -4% | 23
C=CCc1c(C)nc(N2CCSCC2)[nH]c1=O | -4% | 2% | -18% | 5% | 24
Cc1ccc(S(=O)(=O)NCC2CCC(C(=O)NCCCN3CCCC3=O)CC2)cc1 (stereo not drawn) | 20% | 20% | 30% | ? | -62*
Nc1c(N(CCO)C(=O)C2CCCC2)c(=O)[nH]c(=O)n1Cc1ccccc1 | -1% | 4% | -12% | · | -3
Cc1ccc(OCCCCn2c(-c3ccc(Cl)cc3)nc3ccccc3c2=O)cc1 | -17% | · | · | 21% | 34
COc1ccc(N2CCN(C(=O)c3ccc4c(c3)N(Cc3ccc(F)cc3)C(=O)c3ccccc3S4=O)CC2)cc1 (stereo not drawn) | -10% | · | · | 15% | -30
Cc1ccc(NC(=O)CSc2nnc(COc3ccccc3F)n2N)cc1S(=O)(=O)N1CCOCC1 | ? | -10% | · | · | -20
